In the library only some 4.8% were active in any assay of this set; here they are far more common.
ssDAF12 agonist: S. stercoralis DAF-12 activation, primary screen. HEK293 ssDAF-12/GRIP1 lit1-tk-luc reporter, luminescence; % of 3 µM dafachronic acid response. activation, % at 6.8 µM. actives 1% (n = 370,000);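 active = activation above the mean over all tested compounds plus 3 SD, cut at about 0.9% in these data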;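 note: 0% = DMSO-only wells and 100% = 3 µM delta7-dafachronic acid wells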
SMARCA2 activ: activators of SMARCA2 function; MG213 cells, MMTV-luciferase reporter, dexamethasone, overnight; activation, % at 9.1 µM; actives 1% (n = 370,000); AID 652017; in the data active = activation above about 7.8%;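 note: 0% = vehicle wells and 100% = reference activator wells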
hgDAF-12 ag: hgDAF-12 agonism, primary luciferase screen; actives 1.8% (n = 370,000); activation, % at 6.8 µM; HEK293 GAL4-hgDAF12 UAS-luciferase reporter, agonist luminescence; normalized to butyrate control;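 active = activation above a cutoff set at the mean of all screened compounds plus 3 SD, cut at about 10% in these data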;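 note: 0% = DMSO wells and 100% = sodium butyrate wells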
DAX1 inh-1: DAX1 (NR0B1) inhibition, primary screen | HEK293T StAR-luciferase reporter, SF-1/DAX-1 repression relief | inhibition, % at 6.8 µM | actives 1.1% (n = 370,000);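 active = inhibition above the mean over all tested compounds plus 3 SD, cut at about 3.6% in these data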;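 note: 0% = DAX-1 cells with DMSO and 100% = cells lacking DAX-1 with DMSO; higher inhibition means more luminescence from relief of DAX-1 repression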
hcDAF12 agonist: activates DAF-12 receptor from parasite H. contortus. actives 1.4% (n = 370,000). HEK293 hcDAF-12 lit1-tk-luc reporter, luminescence; 0% DMSO, 100% Δ7-dafachronic acid. activation, % at 6.8 µM;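 active = activation above the mean of all tested compounds plus 3 SD, cut at about 5.5% in these data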;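 note: 100% = response to 3 µM Δ7-dafachronic acid high control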
DAX1 inh-2: inhibitors of human orphan nuclear receptor DAX1 (NR0B1); actives 0.99% (n = 340,000); HEK293 Gal4-DAX1 luciferase reporter, luminescence; inhibition, % at 6.75 µM; P51843;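 active = inhibition above the mean over all tested compounds plus 3 SD, cut at about 4.2% in these data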;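 note: 0% = DAX1-transfected cells with DMSO and 100% = empty-vector control cells with DMSO; inhibition shows as a rise in luminescence from relieved DAX1 repression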
Target sequence (P51843 207-470 limits assumed): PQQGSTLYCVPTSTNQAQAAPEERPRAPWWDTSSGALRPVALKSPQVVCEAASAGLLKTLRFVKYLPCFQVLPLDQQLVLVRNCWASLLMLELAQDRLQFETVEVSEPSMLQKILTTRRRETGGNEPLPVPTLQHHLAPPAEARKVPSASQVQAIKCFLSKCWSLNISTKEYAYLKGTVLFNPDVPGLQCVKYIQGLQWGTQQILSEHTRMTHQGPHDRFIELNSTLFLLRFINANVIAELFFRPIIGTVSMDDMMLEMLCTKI
An asterisk follows results filed as active; . = no result given.

SMILES | ssDAF12 agonist | SMARCA2 activ | hgDAF-12 ag | DAX1 inh-1 | hcDAF12 agonist | DAX1 inh-2
CCOC(=O)NC(=O)CSc1nc(-c2ccc(C)c(C)c2)cn1-c1ccccc1 | -0.5 | 5.6 | 10.0 | 1.8 | 5.7* | 0.8
COc1ccc(S[C@]2(C(=O)N(C)C)CC(=O)N(c3ccccc3)[C@@H]2c2ccc(OC)cc2)cc1 | -0.1 | -3.2 | 11.8* | -0.8 | 2.1 | .
COC(=O)C1=C(NC(=O)c2ccc(C)c(C)c2)CCS1 | 0.3 | 0.8 | 3.8 | 0.1 | 6.1* | -0.3
O=C1CC(N2CCN(S(=O)(=O)c3ccccc3F)CC2)C(=O)N1c1ccc(F)cc1F (stereo not drawn) | -1.6 | 1.3 | -2.1 | -1.1 | -1.0 | -0.1
CC(C)CNC(=O)OCc1cn(Cc2cc(F)ccc2F)nn1 | -0.4 | -1.5 | 2.0 | -0.4 | -0.7 | .
COc1ccc(-c2nc3ccc([N+](=O)[O-])cc3[nH]2)cc1 | 1.8* | 3.3 | 18.8* | 4.5* | 6.3* | 1.5
Fc1ccccc1COc1ccc(C(=S)N2CCCC2)cc1 | -1.7 | 2.2 | -2.8 | -0.1 | -2.4 | 0.8
CC(=O)c1cccc(NC(=O)c2onc(C)c2Cl)c1 | -1.0 | 0.9 | 1.3 | 0.7 | -1.8 | 0.9
CC(C)(C)OC(=O)N(CCc1ccccc1)Cc1cccc(OCc2cccc(NC(=O)c3ccccc3)c2)c1 | -1.1 | -5.2 | 1.1 | 4.1* | 0.5 | -0.9
CC(=O)c1sc2nc(-c3cccs3)cc(C(F)(F)F)c2c1N | 0.2 | -3.0 | 1.7 | -0.1 | 6.3* | 0.4
COC(=O)c1c(NC(=O)Cc2ccccc2)sc2c1CCN(C(C)C)C2 | -1.7 | 2.3 | 4.8 | 0.6 | -1.6 | 0.6
CC(=O)c1ccc(NC(=O)Nc2ccccc2)cc1 | 0.2 | 1.2 | 13.0* | 3.6* | 4.3 | -1.3
COc1ccc(N/C(=C2\CCCC2=O)C2CCCCC2)cc1 | -0.8 | 0.7 | -1.4 | -0.5 | 0.1 | 0.9
CCCCOc1ccc(C2CCC(C(C)=O)C(C)C2)cc1 (stereo not drawn) | -1.0 | -0.2 | 4.6 | 0.5 | 0.1 | 4.7*
Nc1ccc(C#Cc2ccccc2)cc1 | -2.0 | -7.4 | -0.8 | -1.0 | -2.0 | 1.2
Nc1ccc(Cl)c[n+]1Cc1cccc2cccnc12 | -0.1 | -1.1 | -2.0 | -0.6 | 5.8* | -0.8
Cc1csc(NC(=O)C2CC(=O)N(c3ccc(C)c(C)c3)C2)n1 (stereo not drawn) | 1.6* | -2.6 | -0.1 | -0.7 | -1.4 | 0.0
CC(C)(C)OC(=O)N[C@H](C(=O)OC(C)(C)C)c1ccc(C(F)(F)F)cc1 | -1.3 | 0.8 | -2.4 | -0.2 | -0.7 | 2.2
CS(=O)(=O)Cc1ccc(C(=O)NC2CCN(Cc3ccccc3)C2)cc1 (stereo not drawn) | -0.5 | 2.9 | -0.5 | 0.8 | 1.1 | 4.2*
Cc1noc(C)c1NC(=O)N(C)C[C@H]1OCCCC[C@@H](C)Oc2ccc(NC(=O)c3ccccc3)cc2C(=O)N([C@H](C)CO)C[C@@H]1C | -1.0 | 3.1 | 0.1 | -0.2 | -1.1 | 0.5
O=C(Nc1cccnc1Cl)c1cc(-c2ccco2)on1 | -0.2 | 2.9 | 13.0* | 1.8 | 0.4 | 1.0
Clc1ccc(/C=N/NC(=Nc2ccccc2)c2ccccn2)c(Cl)c1 | -0.1 | 4.2 | 12.1* | 3.2 | 5.6 | 3.1
Cc1nc2sc(-c3ccccc3)cc2c(=O)n1-n1cccc1 | -0.5 | 6.0 | 11.4* | 1.6 | 2.8 | 2.1
O=C(Nc1nc2ccc([N+](=O)[O-])cc2s1)c1ccco1 | -0.5 | 5.2 | 7.8 | 4.2* | 1.6 | .
O=C(c1cc(-c2ccc(Cl)cc2Cl)on1)N1CCCC1 | 0.2 | 0.4 | 9.6 | 3.3 | 3.8 | 0.5
SMILES | ssDAF12 agonist | SMARCA2 activ | hgDAF-12 ag | DAX1 inh-1 | hcDAF12 agonist | DAX1 inh-2
C[n+]1ccccc1/C=C1\Sc2ccccc2N1CCO | -0.9 | -0.5 | -3.4 | -0.3 | 0.5 | 1.8
NC(=S)N/N=C1\CC(n2nnnc2-c2ccccc2Cl)C2COC1O2 (stereo not drawn) | -1.5 | 7.8* | -4.2 | -0.4 | -0.3 | -0.1
CC(=O)c1ccc(S(=O)(=O)N2CCC(C(=O)Nc3ncc(C)s3)CC2)cc1 | -1.5 | 1.0 | 0.3 | -1.1 | 0.6 | -0.3
O=C(NC(=S)Nc1ccccc1Cl)c1cncc(C#Cc2ccccc2)c1 | -0.9 | -0.2 | -0.7 | 0.1 | -1.5 | 4.4*
c1ccc(Nc2nc(-c3ccncc3)cs2)cc1 | -0.6 | 5.7 | 11.0* | 0.7 | 2.6 | -0.3
Cc1nn(-c2ccc(N3CCCCC3)nn2)c(C)c1CCC(=O)Nc1ccc(F)c(F)c1 | -1.0 | -1.4 | 6.1 | 1.1 | 6.4* | -0.5
CC(C)C(OC(=O)c1cc2c(s1)CCCCC2)C(=O)NC(N)=O (stereo not drawn) | -0.9 | 1.2 | -2.1 | 0.3 | 5.8* | 0.7
CC1CC(C)CN(CCCNC(=O)c2ccc3nc(N4CCOCC4)sc3c2)C1 (stereo not drawn) | -1.6 | -3.2 | -0.8 | -0.3 | -1.3 | 0.1
Cc1cc(OCC(=O)OCC(=O)NC2CCS(=O)(=O)C2)ccc1Cl (stereo not drawn) | -1.3 | -1.6 | 1.9 | 1.4 | 5.9* | 2.7
Cc1onc(-c2ccccc2)c1C(=O)OCC(=O)c1ccc(F)cc1 | 3.5* | -2.6 | 3.2 | -1.2 | -1.4 | 3.8
C[C@@H]1ON(C)[C@H]2C[C@H]3c4cc(Nc5ccccc5)ccc4CCN3C[C@@H]12 | -0.6 | -1.8 | -0.6 | 0.5 | -1.9 | .
c1ccc2oc(SCc3cn4ccccc4n3)nc2c1 | -1.1 | 0.4 | 9.5 | 3.7* | 5.9* | 2.4
O=C1CC(c2ccc(S(=O)(=O)NCc3ccccc3)cc2)CN1 (stereo not drawn) | -1.1 | -0.5 | 0.2 | 0.3 | 0.8 | 5.6*
COc1cc2[nH]c(C(=O)N3CCC(Cc4ccccc4)CC3)cc2c(OC)c1OC | -1.1 | -5.4 | -0.1 | -0.4 | -1.6 | -0.4
CCCCN(CC(=O)NC1CC1)S(=O)(=O)c1ccc(OCC)cc1 | -0.8 | -0.8 | -2.6 | 0.6 | -1.5 | 1.0
COCCCN(C(=S)Nc1cc(C)cc(C)c1)C(C)c1ccncc1 (stereo not drawn) | 0.9* | 1.9 | -1.5 | -0.1 | -0.7 | -0.6
CC(C)CCNC(=O)C(c1ccc(O)cc1)N(Cc1ccco1)C(=O)CCC(=O)Nc1nccs1 (stereo not drawn) | -0.7 | -1.2 | -2.0 | -0.1 | -1.1 | 0.1
CNc1nc(N)c([N+](=O)[O-])c(NCC2CCCO2)n1 (stereo not drawn) | -0.7 | -0.6 | 0.3 | -0.1 | -1.8 | 5.2*
c1ccc(Cn2c(SC3CCCCC3)nnc2-c2cccnc2)cc1 | -1.9 | -2.7 | -2.6 | -1.1 | 0.6 | .
O=C1C=C(Nc2ccccc2)c2ccccc2C1=O | -0.8 | -5.7 | -7.8 | -1.8 | -1.0 | -0.2
CCN(CC)c1ccc(C(=O)Nc2ccccc2)cc1[N+](=O)[O-] | -0.4 | 7.0 | 12.3* | 0.4 | 0.0 | -0.2
COc1ccc(-c2ccnc3ncnn23)cc1 | -0.9 | -1.1 | -2.5 | 0.2 | -0.8 | 0.2
Cc1cccc2sc(NC(=O)c3ccc(Cl)s3)nc12 | 1.1* | 0.1 | 4.8 | -0.4 | 2.3 | 1.4
